Results from PubChem BioAssay (EPA / NIEHS).
The source made the active and inactive calls. How the source made its calls: active means hit-call score of the fitted dose curve at least 0.9, where 1 is the maximum; inactive means score below 0.9.

Each compound was assayed on Bcl-2 (BID) gene, BID (gene 637) (assay: LTEA_HepaRG_BID: Life Technologies and Expression Analysis (LTEA) Assay for Bcl-2 (BID) gene using HepaRG (AID 2283476)). Settings: mRNA level, 48 h; actives raise or lower the signal.
Protocol: LTEA_HepaRG is a cell based, multiplexed-readout assay that uses HepaRG, a human liver cell line, with measurements taken at 48 hours after chemical dosing on a 96-well plate.LTEA_HepaRG_BID is one of 102 assay component(s) measured in the LTEA HepaRG cell culture assay. It is a marker of Cell proliferation, survival, death.Data from the assay component LTEA_HepaRG_BID was analyzed into 1 endpoint. This assay endpoint, LTEA_HepaRG_BID, was analyzed with bidirectional fitting relative to DMSO as the negative control and baseline of activity. Using a type of inducible reporter, measures of mRNA induction for gain or loss-of-signal activity can be used to understand regulation of transcription factor activity. To generalize the intended target to other relatable targets, this assay endpoint is annotated to the cell cycle intended target family, where the subfamily is Cell proliferation, survival, death.
A total of 1060 chemcials from the ToxCast library were tested in eight-point concentration-response experiments. Cell culture and cytotoxicity assays were conducted at Thermo Fisher Scientific's Custom Services facility (Madison, WI). A single lot of human HepaRG cells (Thermo Fisher Scientific, Frederick, MD) was used for the cell culture experiments. 96-well format collagen type I coated plates of human HepaRG cells were prepared using established methods. Briefly, cryopreserved HepaRG cells were thawed, plated at a density of approximately 100,000 cells/well in HepaRG Thaw, Plate, and General Purpose media (HPRG770, Thermo Fisher Scientific), and incubated for 48 hours. 0.5% DMSO was selected as vehicle control to balance the requisite need of DMSO in HepaRG cultures to maintain differentiation (for example, baseline metabolism, proportions of hepatocytes vs. cholangiocytes), while enabling further hepatic receptor pathway activation (for example, PXR and CAR) in response to chemical exposure. 48 hours after plating, the culture medium was replaced with HepaRG Serum-Free Incudtion Media. Cells were exposed to each test chemical in duplicate and maintained in CO2 incubators for another 48 hours. Chemical plates were thawed to room temperature and 200x concentrations of treatment groups were prepared. 8-point conentration-reponse curves were made with the highest exposure at 100 uM, followed by half-log dilutions, all in 0.5% DMSO. Each test plate contained variouse controls, induction positive controls (1mM phenobarbital), cytotoxicity positive controls ([…] aflatoxin B1), vehicle controls (0.5% DMSO), and total lysis controls (0.5% DMSO). Cell morphology images were taken using an Essen IncuCyte FLR automated microscope, with six 96-well plates imaged in about 24 minutes. Images were captured and exported and JPEG files. Spent culture media was transfered to black-well plates for the LDH assay, and remaining media was sorted at -80 C for later use. Cells were treated with RLT buffer and frozen until shipped for gene expression analysis. Total RNA was isolated from the cell suspension in 75 uL of Buffer RLT (Qiagen, Germantown, MD 20874) by Quintiles/Expression Analysis (Durham, NC) using a custom isolation procedure. Total RNA from each plate well was transferred to a preamplification plate. Fluidigm's 96.96 Dynamic ArrayTM (Fluidigm, Amsterdam, the Netherlands) technology was used for gene expression analyses by quantitative reverse transcription polymerase chain reaction (qRT-PCR, performed by Quintiles/Expression Analysis, Durham, NC)89. Standard TaqManTM Assays (Applied Biosystems/ThermoFisher Scientific, Foster City, CA) were used to assess the expression of 93 genes selected based on their selectivity and sensitivity to important hepatic receptors known to be modulated by environmental chemicals; importance in human hepatocyte functionality; and hepatotoxicity. […]

Question: With `O=C(O)CC(O)(CC(=O)O)C(=O)O` as the compound, how does the outcome read?
Answer: The outcome was “inactive”.

Question: With `Cc1occc(=O)c1O` as the compound, how does the outcome read?
Answer: The outcome was “inactive”.

Question: `CN(C)C(=O)NC1(c2ccccc2)CCN(CCC[C@]2(c3ccc(Cl)c(Cl)c3)CCCN(C(=O)c3ccccc3)C2)CC1` was tested. Which outcome did it give?
Answer: Its outcome is “inactive”.

Question: With `NC=O` as the compound, how does the outcome read?
Answer: The outcome was “inactive”.

Question: With `CC(=O)O` as the compound, how does the outcome read?
Answer: The outcome was “inactive”.

Question: Which outcome does the source give for `C=CCCCCCCCCCCCC` here?
Answer: The outcome was “inactive”.

Question: How did the outcome turn out when `OCC(O)CO` was run?
Answer: Its outcome is “inactive”.

Question: How did the outcome turn out when `CCCCCCC(C=O)=Cc1ccccc1` was run?
Answer: The outcome was “inactive”.

Question: How did the outcome turn out when `CCCC(=O)O` was run?
Answer: The outcome was “inactive”.

Question: For `CN(C)C(=O)NC1(c2ccccc2)CCN(CC[C@@]2(c3ccc(F)c(F)c3)CN(C(=O)c3ccccc3)CCO2)CC1`, which outcome is on record?
Answer: The outcome was “inactive”.

Question: Which outcome does the source give for `Cc1ccc(C(C)(C)C)c(O)c1` here?
Answer: Its outcome is “inactive”.

Question: For `O=NO`, which outcome is on record?
Answer: Its outcome is “inactive”.

Question: Which outcome does the source give for `CCOCCOCCO` here?
Answer: The outcome was “inactive”.

Question: How did the outcome turn out when `c1ccc2occc2c1` was run?
Answer: Its outcome is “inactive”.

Question: How did the outcome turn out when `COc1ccc(OC(F)(F)F)cc1CN[C@H]1CCCN[C@H]1c1ccccc1` was run?
Answer: The outcome was “inactive”.

Question: For `O=C(O)c1[nH]n(-c2ccc(S(=O)(=O)O)cc2)c(=O)c1N=Nc1ccc(S(=O)(=O)O)cc1`, which outcome is on record?
Answer: The outcome was “inactive”.

Question: With `CC(C)OC(=O)C(C)(C)Oc1ccc(C(=O)c2ccc(Cl)cc2)cc1` as the compound, how does the AC50 read?
Answer: Its AC50 is 42.2 nM (active).

Question: For `CC(=O)OCC(COC(C)=O)OC(C)=O`, which outcome is on record?
Answer: The outcome was “inactive”.

Question: For `CO[C@@H]1COCC[C@@H]1N[C@@H]1CC[C@@](C(=O)N2CCc3ncc(C(F)(F)F)cc3C2)(C(C)C)C1`, which outcome is on record?
Answer: Its outcome is “inactive”.

Question: How did the outcome turn out when `Cc1ccc(-c2cc(C(F)(F)F)nn2-c2ccc(S(N)(=O)=O)cc2)cc1` was run?
Answer: Its outcome is “inactive”.

Question: With `CC(N)=O` as the compound, how does the AC50 read?
Answer: Its AC50 is 321 nM (active).

Question: `Cc1cc(Cc2ccc(N)c(C)c2)ccc1N` was tested. Which outcome did it give?
Answer: Its outcome is “inactive”.

Question: How did the outcome turn out when `CCC(C)N(C)C(=O)c1cc2ccccc2c(-c2ccccc2Cl)n1` (stereo not given) was run?
Answer: The outcome was “inactive”.

Question: How did the outcome turn out when `O=C1OC(c2ccc(O)cc2)(c2ccc(O)cc2)c2ccccc21` was run?
Answer: The outcome was “inactive”.

Question: Which outcome does the source give for `CCCCc1nc2cccnc2n1Cc1ccc(-c2ccccc2-c2nnn[nH]2)cc1` here?
Answer: Its outcome is “inactive”.

Question: With `O=C(Oc1ccccc1)c1cccc(C(=O)Oc2ccccc2)c1` as the compound, how does the outcome read?
Answer: The outcome was “inactive”.

Question: Which outcome does the source give for `O=C(NS(=O)(=O)/C=C/c1cccs1)c1ccc(F)cc1Br` here?
Answer: Its outcome is “inactive”.

Question: For `CC(C)COC(=O)CCCCC(=O)OCC(C)C`, which outcome is on record?
Answer: The outcome was “inactive”.

Question: How did the outcome turn out when `Nc1nc(Cl)nc2c1ncn2[C@H]1C[C@H](O)[C@@H](CO)O1` was run?
Answer: The outcome was “inactive”.

Question: With `CC(=O)CC(c1ccccc1)c1c(O)c2ccccc2oc1=O` (stereo not given) as the compound, how does the outcome read?
Answer: The outcome was “inactive”.

Question: How did the outcome turn out when `CCCCC(CC)COC(=O)CCCCCCCC(=O)OCC(CC)CCCC` (stereo not given) was run?
Answer: The outcome was “inactive”.

Question: Which outcome does the source give for `CCc1nc(N)nc(N)c1-c1ccc(Cl)cc1` here?
Answer: Its outcome is “inactive”.

Question: With `CC1=C(C)S(=O)(=O)CCS1(=O)=O` as the compound, how does the outcome read?
Answer: The outcome was “inactive”.

Question: For `CCCCC(CC)CO` (stereo not given), which outcome is on record?
Answer: The outcome was “inactive”.

Question: For `NCCOCCOCCN`, which outcome is on record?
Answer: Its outcome is “inactive”.

Question: Which outcome does the source give for `O=C1CCCCC1` here?
Answer: Its outcome is “inactive”.

Question: For `OCC(CO)n1cnc(-c2ccc(F)cc2)c1-c1ccnc(Oc2ccccc2)n1`, which outcome is on record?
Answer: The outcome was “inactive”.

Question: For `O=C1O[C@H]([C@H](O)CO)C(O)=C1O`, which outcome is on record?
Answer: The outcome was “inactive”.

Question: `CCc1cc(C2=C(C(=O)O)N(c3ccccc3C(F)(F)F)S(=O)(=O)c3ccccc32)cc2c1OCO2` was tested. Which outcome did it give?
Answer: The outcome was “inactive”.

Question: How did the outcome turn out when `Cc1c(C)c2c(c(C)c1O)CCC(C)(COc1ccc(CC3SC(=O)NC3=O)cc1)O2` (stereo not given) was run?
Answer: Its outcome is “inactive”.
